EphB4 antag – blocks human EphB4 binding to ephrin-B2. inhibition, % at 7 µM. 97,000 compounds, 0.15% hits. EphB4 LBD / TNYL-RAW-Alexa532 peptide, fluorescence polarization. P54760;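 active means inhibition above the screen-wide mean inhibition plus 3 SD, cut at about 15% in these data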
CYP2C19 inh – inhibitors of human CYP2C19; P33261; inhibition, % at 5 µM; CYP2C19 Supersomes, luciferin-H EGE luminescence, 30 min; 96,000 compounds, 21% hits;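 active means CYP2C19 inhibition above a set limit at 5 µM in the primary screen, cut at about 50% in these data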
CYP2C19 activ – cytochrome P450 2C19 (human) activation. P33261. recombinant CYP2C19, luciferin-H EGE luminescence; hits give high values; 0 = fully inhibited enzyme, 1 = untreated enzyme. activation factor at 5 µM. 96,000 tested, under 10 active. AID 1025;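 active means activation factor of at least 2 at 5 µM in the primary screen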
CYP2C9 activ – activators of human CYP2C9; recombinant CYP2C9, luciferin-H conversion, luminescence; hits give high values; factor 1 = untreated enzyme, 0 = blocked; activation factor at 5 µM; 96,000 compounds, 1.4% hits;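 active means activation factor of 2 or more for CYP2C9 at a 5 µM dose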
Target sequence (P11712 whole entry, looked up): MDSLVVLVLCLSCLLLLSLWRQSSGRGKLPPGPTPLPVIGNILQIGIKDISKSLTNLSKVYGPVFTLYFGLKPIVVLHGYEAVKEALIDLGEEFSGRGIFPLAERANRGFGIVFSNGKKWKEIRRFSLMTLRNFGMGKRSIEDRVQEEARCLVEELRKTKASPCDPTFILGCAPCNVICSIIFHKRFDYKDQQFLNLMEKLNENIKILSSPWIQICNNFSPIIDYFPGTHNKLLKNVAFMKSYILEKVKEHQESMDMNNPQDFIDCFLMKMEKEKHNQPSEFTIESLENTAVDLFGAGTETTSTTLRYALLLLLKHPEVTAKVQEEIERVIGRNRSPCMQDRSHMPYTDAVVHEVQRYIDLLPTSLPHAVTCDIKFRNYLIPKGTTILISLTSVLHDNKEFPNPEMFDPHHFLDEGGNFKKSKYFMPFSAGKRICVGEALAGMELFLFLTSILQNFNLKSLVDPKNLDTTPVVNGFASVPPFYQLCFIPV
CYP2C9 inh – inhibitors of human CYP2C9. P11712. CYP2C9 Supersomes, luciferin-H conversion, luminescence. inhibition, % at 5 µM. 96,000 compounds, 20% hits. AID 777;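 active means blocking of liver enzyme CYP2C9 beyond about 50% at 5 µM, limit read from the data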
Large screens that a line does not name were inactive. This is a sample that favours compounds with a hit; in the whole collection about 27% have one here.

COc1ccc(C2CC(c3ccccc3)=NN2C(=O)c2cccs2)cc1 (stereo unspecified)	none
COc1ccc(NCc2ccc(OC)c(OC)c2)cc1	CYP2C19 inh 72.8
Cc1ccc(C)c(N2CCN(C(=O)CNS(=O)(=O)c3cccs3)CC2)c1	CYP2C19 inh 54.2, CYP2C9 inh 50.2
Cn1nc(OCCOc2ccccc2)ccc1=O	none (no result: EphB4 antag)
O=S(=O)(Nc1nc(-c2sccc2Cl)cs1)c1cc(Cl)ccc1Cl	CYP2C19 inh 90, CYP2C9 inh 99
CCOC(=O)c1c(C)oc2c1c(C=NCC1CCCO1)c(O)c1ccccc12 (stereo unspecified)	none
O=C(CSCc1ccc(F)cc1)NCc1ccco1	CYP2C19 inh 70.5
COc1ccc(C2=NN(C(=O)CSc3cn(C)c4ccccc34)C(c3ccc(OC)cc3)C2)cc1 (stereo unspecified)	CYP2C19 inh 50.5, CYP2C9 inh 61.5
CC(C)N1CCC(=NNC(=O)c2ccc(Br)o2)CC1	none
CSc1nc2ccc3nc(NC(=O)c4ccc(Cl)s4)sc3c2s1	none
CSc1nc2ccc(NS(=O)(=O)c3ccc(Cl)s3)cc2s1	CYP2C19 inh 100, CYP2C9 inh 100
Cc1ccc(CSc2nnc(-c3ccccn3)n2C)cc1	none
O=C(CN1C(=O)NC2(CCc3ccccc32)C1=O)c1ccc2c(c1)OCCO2 (stereo unspecified)	CYP2C19 inh 58, CYP2C9 inh 96 (no result: EphB4 antag)
Cc1c(Cl)c([N+](=O)[O-])nn1Cc1ccc(C(=O)N/N=C\c2cccc(Br)c2)o1	CYP2C19 inh 67.7, CYP2C9 inh 64.4
CCN1CCN(C(c2nnnn2Cc2ccc3c(c2)OCO3)C(C)C)CC1 (stereo unspecified)	none (no result: CYP2C19 inh, CYP2C19 activ, CYP2C9 activ, CYP2C9 inh)
CCOc1ccc(CNc2ncnc(N)n2)cc1	none
Cc1ccc(NC(=O)CS(=O)CC(=O)NC2CCN(Cc3ccccc3)CC2)c(C)c1 (stereo unspecified)	none
CCN(CC)C(=O)CSc1nc(-c2cccs2)cc(-c2cccs2)c1C#N	none (no result: CYP2C19 inh, CYP2C19 activ, CYP2C9 activ, CYP2C9 inh)
CCOC(=O)c1c(NC(=O)CSc2nnc(-c3ccc(OC)cc3)o2)sc2c1CCC2	none (no result: CYP2C19 inh, CYP2C19 activ, CYP2C9 activ, CYP2C9 inh)
Cc1[nH]c2c(Br)cccc2c1[C@H]1[C@@H](CC#N)C1(C)C	CYP2C9 inh 55
Cc1cccc2cc(CN(Cc3cccs3)Cc3nnnn3Cc3ccccc3)c(=O)[nH]c12	CYP2C19 inh 64.7
CSc1nc(-c2ccco2)nn1S(C)(=O)=O	none
FC(F)(F)c1nnc2sc(-c3ccccn3)nn12	none
CSc1nc2cc(Cl)ccc2s1	none
N#Cc1nc(-c2ccco2)oc1N1CCCC1	none
CCOC(=O)c1c(C)[nH]c(C)c1C(=O)COC(=O)[C@@H](NC(=O)c1ccccc1OCC)C(C)C	CYP2C19 inh 100, CYP2C9 inh 98
CCC(NC(=O)NC1=NCCS1)(C(F)(F)F)C(F)(F)F	none
CCOC(=O)C(C(C)=O)=C1SC2CS(=O)(=O)CC2S1 (stereo unspecified)	none
CCn1c(SC(C)C(=O)NC2CCCc3ccccc32)nnc1-c1cccs1 (stereo unspecified)	CYP2C19 inh 89, CYP2C9 inh 86
COc1ccc(N2CCN(C(=O)CSc3nnc4c5cc(C)ccc5n(C)c4n3)CC2)cc1	CYP2C19 inh 80.6, CYP2C9 inh 55.9
CC1CCCCN1S(=O)(=O)c1ccc2c(c1)CCN2C(=O)CCC(=O)O (stereo unspecified)	none
CCN(C)c1ccc(/C=N\n2nnnc2N)cc1	none
COc1cccc(-n2nnc3c(=O)n(Cc4ccc(C)cc4)cnc32)c1	none
COCCCNC(=O)CCCOc1ccccc1	none (no result: EphB4 antag)
CCc1nc(SCC(=O)Nc2nc3c(s2)CCCC3)c2ccccc2n1	none
CCCc1cc(=O)[nH]c(SCCOc2ccc(OCC)cc2)n1	none
Cc1noc(C)c1COC(=O)CN(C)S(=O)(=O)c1ccc(Cl)cc1	none (no result: EphB4 antag)
O=C(CCc1ccccc1)n1nc(-c2ccco2)nc1SCc1ccccc1	none
CCCCC(=O)NC(c1ccc(OC)c(OC)c1)c1c(O)ccc2ccccc12 (stereo unspecified)	CYP2C19 inh 63.1, CYP2C9 inh 88.4
COc1cc(NC(=O)Cc2ccccc2OC)cc(OC)c1	CYP2C19 inh 51
CC(C)(Oc1ccc(Cl)cc1)C(=O)N/N=C/c1cn[nH]c1-c1ccccc1	CYP2C19 inh 72, CYP2C9 inh 72
O=C1C2CCCN2C(c2ccc(Cl)cc2)N1c1nccs1 (stereo unspecified)	none (no result: CYP2C19 inh, CYP2C19 activ, CYP2C9 activ, CYP2C9 inh)
C=CCOC(=O)C1=C(C)NC(SC)=C(C#N)C1c1ccc(OCC)cc1 (stereo unspecified)	CYP2C19 inh 86.0, CYP2C9 inh 93.4
O=c1c2ccccc2sn1-c1cc(S(=O)(=O)N2CCOCC2)ccc1N1CCCC1	CYP2C9 inh 78.7
CC(=O)c1ccc(OCCCC(=O)NCC(c2ccco2)N(C)C)cc1 (stereo unspecified)	CYP2C19 inh 81, CYP2C9 inh 63
CCOC(=O)c1cccc(NC(=O)Nc2cc(OC)ccc2OC)c1	none
NC(=O)C1CCN(C(c2ccccc2Cl)c2nnnn2Cc2ccc3c(c2)OCO3)CC1 (stereo unspecified)	CYP2C19 inh 81, CYP2C9 inh 68
CC(C)CCn1c(=O)c2ccccc2c2ccccc2c1=O	CYP2C19 inh 86, CYP2C9 inh 80
Cc1ccc(NC(=O)C2CCN(S(=O)(=O)c3ccc(F)cc3)CC2)cc1	none
CCOc1ccc(-c2nc(C#N)c(N3CCCCCC3)o2)cc1	CYP2C9 inh 76
Cc1cccc(C2Nc3ccccc3C(=O)N2c2ccc(F)cc2)n1 (stereo unspecified)	none (no result: CYP2C19 inh, CYP2C19 activ, CYP2C9 activ, CYP2C9 inh)
COCCCn1c(SCC(=O)Nc2nnc(C)s2)nnc1-c1ccoc1C	CYP2C9 inh 82
O=C(c1ccccc1)c1cccc(NC(=O)C2CC2)c1	CYP2C19 inh 62
O=C(C1CCCN(S(=O)(=O)c2ccc(Cl)cc2)C1)N(Cc1cccs1)C1CC1 (stereo unspecified)	CYP2C19 inh 68.8 (no result: EphB4 antag)
COc1ccc(-n2c(SCc3nnc(-c4ccccc4)o3)nnc2-c2ccccc2)cc1	CYP2C19 inh 54.0
CCCNC(=O)NC(=O)CSc1ccc2c(c1)OCCO2	CYP2C19 inh 76
CCc1ccc(NC(=O)CS(=O)CC(=O)NCC2OCCc3ccccc32)cc1 (stereo unspecified)	CYP2C9 inh 74.2
Cc1nn(Cc2ccc(Cl)cc2Cl)c(Cl)c1/C=C/C(=O)OCC(=O)NCC(F)(F)F	none
COC(=O)c1nc(-c2ccccc2)oc1N(C)C	CYP2C9 activ 2.9
CC(=O)NC1(c2cccc(F)c2)CCN(C(=O)Nc2ccc(C#N)cc2)CC1	none
CC(C)COC(=O)Nc1nnc(SCc2ccccc2F)s1	none
O=C(NCC(=O)N(c1ccccc1)C(C(=O)NCC1CCCO1)c1ccccc1)c1ccco1 (stereo unspecified)	none

High-throughput results (PubChem)
